E coli growth-1 – E. coli growth inhibition | Escherichia coli growth, OD600, 23 h; stronger effect = lower value | hit rate 0.21% among 330,000 | OD600 absorbance (test concentration not listed);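 active = OD600 absorbance below the run mean of sample wells minus 3.6 SD, in any replicate, cut at about 0.56 in these data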
E coli growth-2 – counter-screen for AddAB inhibitors: E. coli growth inhibition; E. coli V3065 growth, OD600 absorbance, 18 h; hit rate 0.27% among 330,000; AID 449728; inhibition, % at 11.9 µM;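 active = inhibition above the campaign's mean inhibition across all tested compounds plus 3 SD, cut at about 9.9% in these data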;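 also: uninfected addAB+ strain grown without phage in ampicillin broth; 0% = DMSO wells and 100% = ciprofloxacin 0.95 µg/ml wells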
phage Ecoli inh – E. coli growth loss with phage present; growth absorbance; inhibition, % at 11.9 µM; hit rate 0.26% among 360,000; in the data active = inhibition above about 11%
AddAB inh – less growth of phage-infected E. coli with AddAB; inhibition, % at 11.9 µM; hit rate 0.29% among 330,000; AID 435030; E. coli expressing H. pylori AddAB, absorbance growth; in the data active = inhibition above about 12%;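 also: 0% = vehicle wells of infected cells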
Tat transport – blocks Tat-dependent protein export in E. coli | E. coli MC4100 TorA-mCherry Tat export, fluorescence | inhibition, % at 10 µM | hit rate 0.036% among 340,000;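 active = mean replicate inhibition at least 50% and at least half of replicates individually reaching 50%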;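 also: exported cargo escapes ClpAP degradation while cytoplasmic cargo is degraded and loses fluorescence; 0% = median of neutral control wells and 100% = median of NaSCN control wells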
AddAB confirm – growth loss of T4-infected E. coli expressing H. pylori AddAB, confirmed | inhibition, % at 11.9 µM | shares compounds with AddAB inh | AID 488942 | hit rate 64% among 880 | E. coli V3065 expressing H. pylori AddAB, T4 phage, OD; T4 phage with gene 2 nonsense mutations;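 active = mean inhibition above a set limit taken from the earlier primary screen, cut at about 13% in these data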;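 also: higher means less bacterial growth since AddAB block lets phage replicate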
RecBCD counter – counter-screen: growth loss of RecBCD+ E. coli with mutant T4 phage; shares compounds with AddAB inh; E. coli V66 + mutant T4 phage, OD growth; inhibition, % at 11.9 µM; hit rate 73% among 880;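 active = mean inhibition above the mean of solvent-only control wells plus 3 SD, cut at about 4% in these data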;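 also: optical density read after an 18 h incubation at 37 °C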
bact viab count – counter-screen: bacterial growth inhibition; hit rate 35% among 880; shares compounds with AddAB inh; bacterial viability, absorbance (AddAB counterscreen); AID 488956; inhibition, % at 11.9 µM; in the data active = inhibition above about 25%
RecBCD conf – confirmation: growth loss of phage-infected RecBCD+ E. coli (RecBCD inhibitor screen); shares compounds with phage Ecoli inh; inhibition, % at 11.9 µM; hit rate 45% among 890; E. coli V66 + T4 2- phage, growth OD;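 active = mean inhibition over triplicates exceeding the hit threshold derived in the original primary screen, cut at about 11% in these data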
Ecoli viability – inhibits E. coli viability, flagging RecBCD hits as nonselective | hit rate 29% among 890 | inhibition, % at 11.9 µM | absorbance (OD) growth | shares compounds with phage Ecoli inh; in the data active = inhibition above about 20%;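 also: E. coli strain V66 grown with compound alone and no phage infection; 0% = bacteria with DMSO vehicle only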
AddAB phage OD – growth loss of phage-infected AddAB E. coli, RecBCD counter-screen; shares compounds with phage Ecoli inh; E. coli expressing H. pylori AddAB + T4 phage, OD growth; gene 2 mutant T4, recBCD-deleted host; inhibition, % at 11.9 µM; hit rate 45% among 890; AID 651984;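 active = mean inhibition above the solvent-only control wells' mean plus 3 SD, cut at about 22% in these data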;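 also: higher means less bacterial growth from phage killing when AddAB is blocked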
* hit, by the source's call; i = inactive; · = not tested or not shown. The list is not random: actives were taken first. Their share in the collection is about 0.5%.

SMILES	E coli growth-1	E coli growth-2	phage Ecoli inh	AddAB inh	Tat transport	AddAB confirm	RecBCD counter	bact viab count	RecBCD conf	Ecoli viability	AddAB phage OD
CCn1cc(C(=O)O)c(=O)c2cc(F)c(N3CCN(S(=O)(=O)c4ccc(NC(C)=O)cc4)CC3)cc21	0.06*	100.1*	96.5*	98.9*	8.3	100.9*	97.4*	100.9*	72.1*	100.9*	104.3*
N#Cc1ccc(-n2nccc2-c2cnc3n(c2=O)CCS3)cc1	0.678	1.4	0.2	0.3	-5.2	·	·	·	·	·	·
O=S(=O)(c1ccc(NC2CCCCC2)cc1)N1CCOCC1	0.696	0.1	0.9	3.1	-11.9	·	·	·	·	·	·
CC(C)(C)OC(=O)NC(COCc1ccccc1)C(=O)NC(CO)C(O)C1CC1C(=O)N1CCCC1 (configuration not stated)	0.698	·	·	·	·	·	·	·	·	·	·
CCn1cc(C(=O)N[C@H](C(=O)O)C(C)C)c(=O)c2cc3c(cc21)OCO3	0.0685*	55.1*	11.5*	58.6*	0.7	101.3*	10.0*	78.4*	4.7	4.0	51.5*
COc1ccc(Nc2nnc(SCc3cn4c(C)cccc4n3)s2)cc1	0.604	15.7*	14.3*	16.3*	-31.5	16.3*	12.2*	13.5	13.0*	17.7	18.6
CN(C)c1ccc(C=c2c3ccccc3n3c2cc(-c2ccc(Cl)cc2)[n+]3C)cc1	·	·	-1.3	·	i	·	·	·	·	·	·
CSc1nnc2n(-c3ccc(C)cc3)c(=O)c3c4c(sc3n12)COC(C(C)C)C4 (configuration not stated)	0.726	8.4	0.8	14.9*	0.3	-5.7	-0.7	-4.7	·	·	·
C=CCNC(=O)c1cn(CC)c2cc(N3CCN(C(=O)c4ccco4)CC3)c(F)cc2c1=O	0.0565*	98.6*	25.2*	98.6*	13.7	99.4*	18.9*	100.7*	12.2*	14.9	99.7*
CC[C@@H](C)[C@@H]1CN([C@@H](C)CN2CCC[C@H]2CN2C(N)=NC[C@H]2CC(C)C)C(=N)N1CCc1ccc(Cl)c(Cl)c1	·	1.4	4.7	2.2	10.7	·	·	·	·	·	·
COc1ccc(NC(=O)Nc2cccc3ccccc23)c(OC)c1	0.709	0.3	0.7	1.3	-16.9	·	·	·	·	·	·
Oc1ccc(C=NNC(=S)Nc2ccccc2)nc1	·	·	21.9*	·	·	·	·	·	21.7*	27.2*	32.0*
CCC(C)C1CN(C(C)CN2CCCC2CN2C(N)=NCC2Cc2ccccc2)C(=N)N1CCc1ccc(Cl)c(Cl)c1 (configuration not stated)	0.57	·	·	·	·	·	·	·	·	·	·
CCC(C)NC(=O)Nc1ccccc1F (configuration not stated)	0.728	-0.2	0.6	2.6	-8.2	·	·	·	·	·	·
CCn1cc(C(=O)NCCN(C)C)c(=O)c2cc(F)c(N3CCN(C)CC3)cc21	0.0525*	98.0*	96.4*	100.7*	8.0	103.6*	98.8*	103.9*	49.0*	87.2*	98.8*
NC(=S)NN=Cc1nccc2ccccc12	0.459*	·	20.7*	·	-11.2	·	·	·	28.9*	38.9*	31.8*
Cc1cc(C)c2c(N=NN3CCCCC3)[nH]nc2n1	0.651	88.8*	14.2*	98.4*	-6.7	90.7*	7.7*	43.5*	9.0	10.3	52.6*
CCC(=O)c1c[nH]c(C(=O)NCc2cccc(C(F)(F)F)c2)c1	0.707	-2.6	0.3	2.2	-6.4	·	·	·	·	·	·
Cc1nc2ccc(C(=O)N/N=C/c3cc([N+](=O)[O-])ccc3O)cc2[nH]1	·	17.3*	17.2*	19.4*	-2.4	8.0	13.6*	12.2	4.1	8.6	12.3
COc1cc(OC)cc(C(=O)Nc2ccccc2S(=O)(=O)N2CCCC2OC(C)=O)c1 (configuration not stated)	0.688	-2.8	-0.2	0.2	18.4	·	·	·	·	·	·
C[C@H]1COc2c(N3CCN(C)CC3)c(F)cc3c(=O)c(C(=O)O)cn1c23	·	99.0*	99.7*	98.3*	147.8*	102.1*	101.0*	101.8*	104.2*	105.7*	105.5*
N#C/C(=C(/O)c1ccc([N+](=O)[O-])o1)c1nc2ccccc2[nH]1	0.466*	13.5*	13.4*	19.2*	4.8	95.8*	63.2*	97.8*	34.9*	64.0*	100.6*
COCCNCCCCOc1ccccc1-c1ccccc1	0.653	2.9	2.5	3.7	1.0	·	·	·	·	·	·
C=C1c2cccc(O)c2C(O)=C2C(=O)[C@]3(O)C(O)=C(C(N)=O)C(=O)[C@@H](N(C)C)[C@@H]3[C@@H](O)[C@H]12	0.059*	47.0*	100.2*	57.3*	140.3*	96.7*	99.0*	96.8*	103.8*	105.0*	104.3*
S=C(NCc1ccc(Cl)cc1)Nc1ccccc1	0.665	0.3	5.0	0.0	-10.1	·	·	·	·	·	·
SMILES	E coli growth-1	E coli growth-2	phage Ecoli inh	AddAB inh	Tat transport	AddAB confirm	RecBCD counter	bact viab count	RecBCD conf	Ecoli viability	AddAB phage OD
COc1cccc(C(Nc2ccccc2)c2ccc3ccc(C)nc3c2O)c1 (configuration not stated)	·	·	12.0*	·	·	·	·	·	5.3	6.8	5.1
Cc1onc(-c2c(Cl)cccc2Cl)c1C(=O)N/N=C(\N)COc1ccc(Cl)cc1	·	15.5*	17.6*	14.3*	5.8	17.3*	19.0*	18.4	8.2	10.0	32.1*
CC(=O)c1ccc(NC(=S)NC(NC(=O)c2ccco2)C(Cl)(Cl)Cl)cc1 (configuration not stated)	0.641	18.7*	17.5*	20.9*	-11.8	16.2*	15.0*	13.9	8.2	12.7	10.5
CC(=O)NC(c1cc(F)c2cccnc2c1O)C1CC1 (configuration not stated)	0.684	-2.0	0.2	-3.7	15.5	·	·	·	·	·	·
Fc1ccccc1COc1ccccc1/C=N/Nc1nc(N2CCCC2)nc(N2CCCC2)n1	·	3.4	0.2	-0.8	2.7	·	·	·	·	·	·
CN1CCN(c2c(F)cc3c(=O)c(C(=O)O)cn4c3c2SCC4)CC1	0.047*	98.0*	98.5*	97.9*	42.6	101.7*	101.2*	103.4*	102.4*	104.1*	102.9*
O=C(NCC1CC1(Cl)Cl)Nc1ccc(Cl)c(Cl)c1 (configuration not stated)	0.428*	6.3	8.9	12.6*	-5.4	11.8	13.1*	2.1	·	·	·
O=C(CSc1ccc(-c2cccnc2)nn1)c1ccc([N+](=O)[O-])cc1	0.64	-0.4	2.6	0.8	-3.5	·	·	·	·	·	·
Cc1c(OC(C)C(=O)N[C@H](C(=O)O)c2ccccc2)ccc2c3c(c(=O)oc12)CCCC3 (some centres not stated)	0.738	-1.2	1.9	3.4	-0.7	·	·	·	·	·	·
Cc1ccc(NC(=O)NCC2CC2(Cl)Cl)cc1 (configuration not stated)	·	1.9	2.7	1.0	-11.4	·	·	·	·	·	·
S=C(NCc1ccccc1Cl)Nc1ccccc1Cl	0.652	3.2	3.5	8.8	1.5	·	·	·	·	·	·

Assay outcomes: PubChem, several laboratories
